# From PubChem
# Compounds with a hit are over-represented: about 2.9% of the library has one in this group of screens.
# HEK293 viab – counter-screen for SNCA expression inhibitors: cell viability. AID 1671193. actives 0.12% (n = 150,000). HEK-293-SNCA-luc viability, GF-AFC fluorescence, 24 h. Potency, µM (doses to about 57.1 µM), most hits filed as cytotoxic; note: nearly all actives have a fitted effect of over 30% in size
#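 Cytotoxicity counterscreen: after 24 h compound treatment of genome-edited SNCA-luciferase HEK-293 cells, live-cell protease substrate GF-AFC read by fluorescence after 30 min; activity scaled between DMSO (0%) and medium-only (-100%), curves Hill-fitted.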
# KDM5B inh – KDM5B demethylase inhibition. Q9UGL1. KDM5B demethylase, FDH-coupled NADH fluorescence (FDH is formaldehyde dehydrogenase). Potency, µM (top dose mostly 57.7 µM), actives largely listed as inhibitors. actives 2.6% (n = 220,000); note: nearly all actives have a fitted effect of over 70% in size
#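 Here, H3K4me3 peptide (12.5 µM in substrate mix) is demethylated by KDM5BΔAP, 200 nM final, after 10 min compound exposure. Formaldehyde product is coupled through FDH (0.25 U/mL in mix) to NADH fluorescence; 30-min ΔRFU feeds dose-response curves.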
# SNCA expr inh – SNCA gene expression inhibition; HEK-293 SNCA-luciferase knock-in, luminescence, 24 h; Potency, µM (highest dose often 57.2 µM), actives largely listed as inhibitors; actives 0.17% (n = 140,000); note: nearly all actives have a fitted effect of over 45% in size
# IP6K1 inhibitor – inhibitors of human IP6K1. AID 1645851. IP6K1 kinase, ADP-Glo luminescence, 2 h; stronger effect = lower value. activity change, % (series mostly up to about 58 µM). actives 0.81% (n = 140,000); in the data active = activity change below about -25%
#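 ADP-Glo luminescence measures ADP made by human IP6K1 during a 2 h RT reaction with ATP/IP6 (mix at 1.3 mM/130 uM); top library doses 57.5 and 19.1 uM final.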
# IP6K1 inh cnf – confirmation of human IP6K1 inhibitors; Potency, µM (series often up to 49 µM), actives largely listed as inhibitors; recombinant IP6K1 kinase, ADP-Glo luminescence, 2 h; shares compounds with IP6K1 inhibitor; actives 13% (n = 1,200); note: nearly all actives have a fitted effect of over 65% in size
# Hits are given with their value; 0 = inactive; ? = inconclusive; - = no result shown; [ ] = dose if it differs, or a comment. Unless noted, calls come from the whole dose curve; as a rule, active = well fitted curve in the direction sought with a large enough effect; inconclusive = small, poorly fitted or top-dose-only effect, or another doubt; inactive = no such curve, though single readings can be large; an effect the other way counts as inactive or inconclusive.
SMILES,HEK293 viab,KDM5B inh,SNCA expr inh,IP6K1 inhibitor,IP6K1 inh cnf
Cc1cc(-c2nccc3c(=O)cc(N4CCOCC4)oc23)ccn1,0,?,0,0,-
Cc1c(Cl)cccc1NC(=O)N(C)CC1CCOCC1,0,0,0,0,-
COc1ccc(F)cc1S(=O)(=O)NC1CCc2nnc(C3CC3)n2CC1 (stereo not drawn),0,0,0,0,-
O=c1c2nc(-c3cccnc3)ccc2ncn1Cc1ccccc1,0,0,0,0,-
FC(F)(F)c1ccccc1-c1nc(NCc2ccccc2)c2ccccc2n1,-,-,-,-,0
O=C1CSc2ccc(C(=O)Nc3ccccc3O)cc2N1,-,0,-,-,-
COCCn1c(CO)nnc1C1CC(NC(=O)C2(C)CCCC2)C1 (stereo not drawn),0,0,0,-28,0
CN1Cc2ncnc(NCCc3ccc(F)cc3)c2CN(c2ccc(Cl)cc2)C1=O,0,0,?,-29,0
Cc1ccc(NC(=O)c2cc3c(N4CCCC4)nc(C)cn3n2)cc1,0,?,0,0,-
Nc1ccc(O)c([N+](=O)[O-])c1,0,-,0,-28,32µM
O=C(/C=N/O)Nc1ccccc1[N+](=O)[O-],-,0,-,-,-
CC(C)CN(CCNC(=O)c1cn(C)c2ccc(S(=O)(=O)N3CCCC3)cc2c1=O)CC(C)C,0,0[11.5 µM],0,0,0
Cc1ccccc1CC(=O)N(C)Cc1ccsc1,-,0,-,-,-
Cc1ccc(CS(=O)(=O)c2ncc(Cl)c(C(=O)Nc3nc4ccc(F)cc4s3)n2)cc1,0,?,?,-28,0
COc1ccc(C(=O)Nc2ccc(-c3cc4ccccc4oc3=O)c(C)c2)cc1Br,0,?,0,-28,?
CCC(C(=O)NCc1ccccc1OC)n1nc(C)n2c(cc3sccc32)c1=O (stereo not drawn),0,0,0,-85,0
CC(C)c1nc2ccc(C(=O)NCCCN3CCN(c4cccc(Cl)c4)CC3)cc2o1,0,?,0,-34,?
NC(=O)NNC(=S)Nc1ccc(Cl)cc1Cl,-,0,-,-,-
Cc1noc(C)c1-c1cc2c(cc(-c3ccccc3)n2C)c(-c2ccnn2C)n1,0,0,0,-45,?
CC(N)(C(=O)O)c1ccc(C(F)(F)F)cc1 (stereo not drawn),-,0,-,-,-
O=C(Nc1c(NC2CCCCC2)c2ccccc2oc1=O)c1ccc(C(F)(F)F)cc1,-,0,-,-,-
Cc1ccc(NC(=O)C(NS(=O)(=O)c2ccc3c(c2)CCC(=O)N3)c2ccccc2)cc1C (stereo not drawn),0,?,0,-32,0
CN(C)c1ccc(Nc2nc(N)n(C(=O)c3c(F)cccc3F)n2)cc1,0,-,0,-51,10µM
Cc1ccnc2nc(NC(=O)c3ccccc3Cl)nn12,0,?,0,-25,0
COc1ccccc1-c1nc2c(c(SCc3cc(C)ccc3C)n1)Cc1c(CO)cnc(C)c1O2,0,?,0,-27,0
SMILES,HEK293 viab,KDM5B inh,SNCA expr inh,IP6K1 inhibitor,IP6K1 inh cnf
CCc1cc(N2CCC(Oc3ccccc3OC)(C(=O)O)CC2)nc(C)n1,0,0,0,-32,0
COc1ccc(OC)c(CNS(=O)(=O)c2cc(-c3onc(C)c3C)ccc2C)c1,0,0,0,-46,0
Cc1nc2scc(CC(=O)N3CCCC3)n2c(=O)c1-c1cc(C)n(-c2ccccc2F)n1,0,?,0,0,-
CCN1CCN(c2ccccc2NC(=O)c2ccc(NC(=O)c3ccco3)s2)CC1,-,0,-,-,-
COc1cccc(-c2ncc3c(n2)OCCN(Cc2ccc(F)cc2F)C3=O)c1F,0,?,0,0,-
O=C(c1ccccn1)N1CCCN(CCn2nc3n(c2=O)CCCC3)CC1,-,-,-,0,-
O=C(Cc1ccc(-c2ccccc2)cc1)NCCS(=O)(=O)N1CCN(c2ccccc2)CC1,0,?,0,0,-
CN(Cc1cccs1)c1nc(-c2ccccc2C(F)(F)F)nc2ccccc12,-,-,-,-,0
Cc1ccc(C(=O)Oc2cc(-c3ccc4c(c3)OCO4)cc(=O)c3c(C)oc(C)c23)cc1,?,?,?,-54,?
CNC(=O)CSc1nc(NC2CC2)c2ccccc2n1,-,0,-,-,-
CC(C)(C)c1nc2c3cc[nH]c(=O)c3c3cc(F)ccc3c2[nH]1,0,-,0,-,0
CCCC(=O)Nc1ccc(Cl)c(-c2nc3ccccc3o2)c1,-,0,-,-,-
COc1ccc(NC(=O)CN2CCN(Cc3ccccc3Cl)S2(=O)=O)cc1Cl,0,0,0,-29,?
CCC1CN(C(=O)Nc2ccc(C)c(F)c2)c2ccccc2S1 (stereo not drawn),0,0,0,-27,0
COc1ccc(CNC(=O)c2ccc3c(c2)N(C(=O)c2ccc(F)cc2)CC3)c(OC)c1,0,0,0,0,-
COCc1cc(C)nc2sc3c(c12)NC(c1ccccc1C(=O)O)N(c1ccc(OC)cc1)C3=O (stereo not drawn),0,?,0,-31,0
COc1cccc(Cn2c(C)c(CNCc3ccccc3Cl)c(C(=O)O)c2C)c1,0,0,0,-27,0
COc1cccc(-c2noc(CC3CCN(C(=O)COc4cccc(C)c4)CC3)n2)c1,0,?,0,-25,0
CC1CN(C(=O)CCC(=O)NCc2ccc(F)cc2)c2cc(Cl)ccc2O1 (stereo not drawn),0,0,0,-25,0
COCCO[C@H]1C(=O)N(C2CCN(C(=O)c3ccc4cc[nH]c4c3)CC2)[C@H]1c1ccncc1,0,?,0,0,-
O=Cc1ccc(OCc2ccc(Br)cc2)c(Cl)c1,-,0,-,-,-
CCN(CC)c1ccc(C(=C2C=CC(=[N+](CC)CC)C=C2)c2cc(S(=O)(=O)O)ccc2S(=O)(=O)[O-])cc1,0,-,0,-51,?
CC1CCCCC1NC(=O)c1csc2ccccc12 (stereo not drawn),-,0,-,-,-
CN1C(=O)C2(CCN(Cc3ccccc3)C2)c2ccccc21 (stereo not drawn),0,0,0,0,-
COCCNC(=O)c1cc(C2CC2)nc2c1c(C1CCCN1)nn2-c1ccccc1 (stereo not drawn),0,0,0,0,-
SMILES,HEK293 viab,KDM5B inh,SNCA expr inh,IP6K1 inhibitor,IP6K1 inh cnf
O=C(O)CCn1cnc2onc(-c3ccccc3Cl)c2c1=O,0,?,0,-42,0
Cc1nc(-c2ccc(OC3CCN(C(=O)CCc4nc5ccccc5[nH]4)C3)cc2)no1 (stereo not drawn),0,0,0,0,-
Fc1ccccc1CNCc1ccc(-c2ccnc3[nH]ccc23)cc1,0,-,-,-42,?
Cc1ccc(CNc2nc(-c3ccccc3C(F)(F)F)nc3ccccc23)s1,-,-,-,-,0
CC1CCN(c2ccc(-c3cccc(N)c3)nn2)CC1,0,0,1.4µM,-44,?
COCCNc1nc2cc(-c3nc(-c4cccnn4)no3)ccc2n1C,0,0,?,0,-
Cc1ccccc1-c1cnc2[nH]cc(CC(=O)Nc3ccccn3)c2c1,0,?,0,0,-
Cn1cnc2c(F)c(Nc3ccc(Br)cc3Cl)c(C(=O)NOCCO)cc21,0,-,0,0,0
